PubChem BioAssay AID602281 (The Scripps Research Institute Molecular Screening Center, 2012)
Screen size: about 360,000 compounds; about 2,900 (0.81%) were called active.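 How the source made its calls: active means inhibition above the mean inhibition across every tested compound plus 3 SD (cut at about 22% in these data); inactive means the rest.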 For the sample, actives were picked, then their nearest neighbours and some compounds at random.

target: Perilipin-5 (Homo sapiens) + 1-acylglycerol-3-phosphate O-acyltransferase ABHD5 (Homo sapiens) (UniProt Q00G26+Q8WTS1); test: ABHD5-PLIN5 interaction inhibitors, primary screen, cell lysate, split luciferase complementation, luminescence (AID 602281);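 further: 0% = DMSO only wells and the 100% control is not disclosed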; conditions: Split G. princeps luciferase complementation, 4 h, at 4 µM, hits give high values
Sequence (Q00G26 whole entry, looked up): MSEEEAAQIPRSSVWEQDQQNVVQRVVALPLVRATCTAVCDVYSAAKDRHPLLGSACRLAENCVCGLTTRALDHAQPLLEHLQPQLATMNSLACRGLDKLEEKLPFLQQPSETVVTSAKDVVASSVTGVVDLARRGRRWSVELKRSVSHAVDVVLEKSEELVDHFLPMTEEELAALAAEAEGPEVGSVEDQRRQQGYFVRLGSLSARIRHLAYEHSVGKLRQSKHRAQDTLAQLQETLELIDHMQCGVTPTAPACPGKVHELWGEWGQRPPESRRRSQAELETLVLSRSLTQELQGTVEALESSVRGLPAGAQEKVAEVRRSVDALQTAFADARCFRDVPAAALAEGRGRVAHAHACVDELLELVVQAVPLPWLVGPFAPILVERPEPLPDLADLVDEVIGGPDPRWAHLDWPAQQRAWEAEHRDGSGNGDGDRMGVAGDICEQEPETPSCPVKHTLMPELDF
Sequence (Q8WTS1 whole entry, looked up): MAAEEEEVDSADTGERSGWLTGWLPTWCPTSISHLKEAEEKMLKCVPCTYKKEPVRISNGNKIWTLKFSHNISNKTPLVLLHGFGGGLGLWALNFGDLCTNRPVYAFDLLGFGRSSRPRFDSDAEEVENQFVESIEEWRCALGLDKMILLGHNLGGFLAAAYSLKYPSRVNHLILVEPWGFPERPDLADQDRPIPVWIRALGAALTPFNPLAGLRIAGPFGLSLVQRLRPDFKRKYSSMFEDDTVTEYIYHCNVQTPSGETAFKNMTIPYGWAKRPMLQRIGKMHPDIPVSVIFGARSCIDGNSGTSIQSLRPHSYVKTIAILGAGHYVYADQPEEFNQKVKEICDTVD

Question: `Cc1cccc(C)c1NC(=O)CCCSc1nnc(-c2ccco2)n1-c1ccccc1` was tested. Which inhibition did it give?
Answer: The inhibition was -1.49% (inactive).

Question: How did the inhibition turn out when `C=C1C(=O)[C@]23C[C@H]1CCC2[C@@]1(C)C(C[C@@H]3O)[C@](C)(C(=O)O)CC[C@@H]1O` (some centres not stated) was run?
Answer: Its inhibition is 36.1% (active).

Question: Which inhibition does the source give for `CCS(=O)(=O)Nc1ccc(C2=NN(S(=O)(=O)c3ccc(F)cc3)C(c3ccco3)C2)cc1` (configuration not stated) here?
Answer: Its inhibition is 29.4% (active).

Question: `O=C(O)c1cccnc1NC1CCCC1` was tested. Which inhibition did it give?
Answer: Its inhibition is 7.94% (inactive).

Question: Which inhibition does the source give for `Cc1cc(C)c2c(n1)sc1c(=O)n(-c3ccccc3)c(=O)[nH]c12` here?
Answer: Its inhibition is 9.86% (inactive).

Question: Which inhibition does the source give for `CC1(C(=O)NS(=O)(=O)c2ccc(C#N)cc2)CCN1C(=O)c1ccc(C2CCCCC2)cc1` (configuration not stated) here?
Answer: Its inhibition is -0.02% (inactive).

Question: For `O=C(/C=C/c1ccccc1)c1ccoc1`, which inhibition is on record?
Answer: Its inhibition is 23% (active).

Question: `CC[C@@H](C)[C@@H]1CN([C@@H](C)CN2CCC[C@H]2CN2C(N)=NC[C@H]2C(C)C)C(=N)N1CCc1ccc(Cl)c(Cl)c1` was tested. Which inhibition did it give?
Answer: The inhibition was 11.4% (inactive).

Question: `CC(=O)Nc1ccc(C=CC(=O)c2ccc([N+](=O)[O-])cc2)cc1` was tested. Which inhibition did it give?
Answer: The inhibition was 27.1% (active).

Question: For `COC(=O)C[C@H]1C[C@@H]2c3cc(NC(=O)Nc4ccccc4)ccc3O[C@@H]2[C@@H](CO)O1`, which inhibition is on record?
Answer: The inhibition was 3.8% (inactive).

Question: With `CCOc1ccccc1NC(=S)C(=C([O-])c1ccc2c(c1)OCCO2)[n+]1ccc(CC)cc1` as the molecule, how does the inhibition read?
Answer: The inhibition was -7.74% (inactive).

Question: `O=C(c1cc(COc2ccc(F)cc2F)on1)N1CCOCC1` was tested. Which inhibition did it give?
Answer: The inhibition was -0.17% (inactive).

Question: How did the inhibition turn out when `NC(=O)c1ccccc1N=Cc1ccc2ccccc2c1` was run?
Answer: The inhibition was 2.42% (inactive).

Question: How did the inhibition turn out when `O=C(Nc1ccccc1N1CCCC1)c1ccc(F)c(S(=O)(=O)N2CCOCC2)c1` was run?
Answer: Its inhibition is -7.04% (inactive).

Question: Which inhibition does the source give for `COCCN(Cc1ccccc1)C(=O)Cc1ccc(S(=O)(=O)N2CCOCC2)s1` here?
Answer: Its inhibition is -7.33% (inactive).

Question: How did the inhibition turn out when `CCOC(=O)C(=Cc1ccccc1OC)C(=O)OCC` was run?
Answer: The inhibition was 35.8% (active).

Question: How did the inhibition turn out when `Cc1ccc(NC(=O)c2ccc(Cl)nc2)cc1S(=O)(=O)N1CCOCC1` was run?
Answer: The inhibition was -3.8% (inactive).

Question: Which inhibition does the source give for `COc1ccc(CCNC(=O)c2ccc(CS(=O)(=O)c3ccc(Br)cc3)o2)cc1OC` here?
Answer: The inhibition was 5.5% (inactive).

Question: For `CC(C)c1ccccc1OCC(O)CN(CC(O)COc1cccc2ccccc12)C(C)C` (configuration not stated), which inhibition is on record?
Answer: The inhibition was 8.09% (inactive).

Question: With `O=S(=O)(NCc1cccnc1)c1ccc(Cl)nc1` as the molecule, how does the inhibition read?
Answer: The inhibition was 5.93% (inactive).

Question: `COC(=O)CCCC1=CC2=C(c3ccccc3)C(=O)C(C)(OC(=O)C3CCCC3)C(=O)C2=CN1c1ccc(OC)cc1` (configuration not stated) was tested. Which inhibition did it give?
Answer: Its inhibition is 3.52% (inactive).

Question: For `CCCCn1c(N)c(N(CCOC)C(=O)c2cccc(S(=O)(=O)N(C)c3ccccc3)c2)c(=O)[nH]c1=O`, which inhibition is on record?
Answer: Its inhibition is -4.97% (inactive).

Question: Which inhibition does the source give for `Cc1ccc(Cn2c(C)nc3c(c2=O)c2nc4ccccc4nc2n3Cc2ccco2)cc1` here?
Answer: Its inhibition is 65.3% (active).

Question: How did the inhibition turn out when `c1ccc(CCc2ccccn2)cc1` was run?
Answer: The inhibition was -3.97% (inactive).

Question: How did the inhibition turn out when `CC(C(=O)c1ccc(-c2ccccc2)cc1)[n+]1cccc(Br)c1` (configuration not stated) was run?
Answer: Its inhibition is 0.81% (inactive).

Question: `CCOc1ccccc1NC(=O)CCc1nnc2ccc(NCc3ccco3)nn12` was tested. Which inhibition did it give?
Answer: Its inhibition is 16.7% (inactive).

Question: Which inhibition does the source give for `OC(c1ccccc1)(c1ccccc1)C1CCN(CCCOc2ccccc2)CC1` here?
Answer: The inhibition was 4.12% (inactive).
